Measurements reported in PubChem BioAssay (EPA / NIEHS).
Inconclusive results are not listed. Calls of active or inactive are those of the source. The calls were made as follows, unless noted: active = hit-call score of the fitted dose curve at least 0.9, where 1 is the maximum; inconclusive = response in the unintended direction; inactive = score below 0.9.

Key:
[1] = molecular target: Estrogen-related receptor gamma (Homo sapiens) (UniProt P62508); assay: ATG_ERRg_TRANS: Attagene TRANS-FACTORIAL HepG2 Assay for human Estrogen-Related Receptor gamma (ERRg) (AID 2282977); conditions: HepG2 Attagene TRANS reporter, ERRg transactivation;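 also: hits increase reporter signal over DMSO so potencies reflect activators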
Method in brief: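 Exogenous NR-Gal4 chimera activity measured as reporter transcript induction after 24 h in transiently transfected HepG2 cells. RNA reverse-transcribed, PCR-amplified, 6-FAM-labelled and resolved by capillary electrophoresis; increase over DMSO baseline.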

[2] = molecular target: Glucocorticoid receptor (Homo sapiens) (UniProt P04150); assay: ATG_GR_TRANS: Attagene TRANS-FACTORIAL HepG2 Assay for human Glucocorticoid Receptor (GR) (AID 2282978); conditions: HepG2 Attagene TRANS GR reporter, mRNA transcription;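 also: activators score as hits since higher reporter transcript over DMSO is fitted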
Method in brief: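 Multiplexed TRANS reporter system, HepG2; 24 h exposure; RNA → oligo(dT) RT → reporter-specific PCR → 6-FAM primer extension → HpaI cut → CE fluorescence. Gain-of-signal vs DMSO.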

[3] = ATG_M_06_TRANS: Attagene TRANS-FACTORIAL HepG2 Assay for M06 Transcription Factor (Internal Marker) (AID 2282983); conditions: HepG2 Attagene TRANS M06 internal marker reporter
Method in brief: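 Background-control reporter readout: after 24 h chemical exposure of transiently transfected HepG2 (GAL4-UAS reporter units), mRNA quantified by RT-PCR with fluorescent labeling and capillary electrophoresis. Gain-of-signal fitting against DMSO baseline.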

[4] = ATG_M_32_TRANS: Attagene TRANS-FACTORIAL HepG2 Assay for M32 Transcription Factor (Internal Marker) (AID 2282984); conditions: HepG2 Attagene TRANS M32 internal marker reporter;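 also: transcript level of a background control reporter unit measured by RT-PCR and capillary electrophoresis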
Method in brief: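 After 24 h dosing of transfected HepG2 cells, total RNA was reverse-transcribed, reporter sequences PCR-amplified, 6-FAM labelled by primer extension and HpaI-digested before capillary electrophoresis. Signal increase over DMSO was fitted.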

[5] = molecular target: Nuclear receptor subfamily 4 group A member 2 (Homo sapiens) (UniProt P43354); assay: ATG_NURR1_TRANS: Attagene TRANS-FACTORIAL HepG2 Assay for human Nuclear Receptor Related Protein 1 (NURR1) (AID 2282985); conditions: HepG2 Attagene TRANS reporter, mRNA readout
Method in brief: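 Chimeric NR-Gal4 fusion activity measured in HepG2 after 24 h treatment. Reporter transcripts detected by RT-PCR and capillary electrophoresis fluorescence; positive-direction curve fitting against DMSO.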

[6] = molecular target: Transcriptional activator Myb (Homo sapiens) (UniProt P10242); assay: ATG_Myb_CIS: Attagene CIS-FACTORIAL HepG2 Assay for human Myeloblastosis (Myb) Proto-Oncogene Transcription Factor (AID 2282986; active = hit-call score of the fitted dose curve at least 0.9, where 1 is the maximum; inactive = score below 0.9); conditions: HepG2 Attagene CIS-FACTORIAL Myb reporter transcription; actives raise or lower the signal
Method in brief: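 Endogenous transcription factor activity at a Myb-responsive cis element is reported in human liver HepG2 cells after 24 h chemical treatment. Reporter mRNA is detected by RT-PCR and capillary electrophoresis fluorescence, with DMSO as baseline.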

[7] = molecular target: Hepatocyte nuclear factor 4-alpha (Homo sapiens) (UniProt P41235); assay: ATG_HNF4a_TRANS: Attagene TRANS-FACTORIAL HepG2 Assay for human Hepatocyte Nuclear Factor 4 alpha (HNF4a) (AID 2282982); conditions: HepG2 HNF4a transactivation reporter, mRNA readout
Method in brief: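 In this trans-factorial format, a chimeric HNF4a-GAL4 fusion drives a GAL4-UAS reporter in transfected HepG2 liver cells. After 24 h treatment, reporter mRNA induction is measured by RT-PCR with capillary electrophoresis, relative to DMSO.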

[8] = molecular target: Bile acid receptor (Homo sapiens) (UniProt Q96RI1); assay: ATG_FXR_TRANS: Attagene TRANS-FACTORIAL HepG2 Assay for Farnesoid X Receptor (FXR) (AID 2282979); conditions: HepG2 Attagene TRANS FXR-GAL4 reporter transcription;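 also: hits raise reporter mRNA above DMSO so AC50 marks FXR activation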
Method in brief: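 Reporter transcripts from transfected HepG2 cells were measured 24 h after dosing, using RT-PCR with capillary electrophoresis of 6-FAM-labelled fragments. The read-out reflects activity of exogenous FXR-Gal4 chimera on GAL4-UAS units, with induction relative to DMSO.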

[9] = molecular target: Oxysterols receptor LXR-alpha (Homo sapiens) (UniProt Q13133); assay: ATG_LXRa_TRANS: Attagene TRANS-FACTORIAL HepG2 Assay for human Liver X Receptor alpha (LXRa) (AID 2282980); conditions: HepG2 Attagene TRANS reporter, LXRa transactivation
Method in brief: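 Chemical-induced reporter mRNA measured by RT-PCR with fluorescent labelling and capillary electrophoresis after 24 h dosing of transiently transfected HepG2 cells expressing exogenous NR-Gal4 chimeras; increases scored against DMSO baseline.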

[10] = molecular target: Oxysterols receptor LXR-beta (Homo sapiens) (UniProt P55055); assay: ATG_LXRb_TRANS: Attagene TRANS-FACTORIAL HepG2 Assay for human Liver X Receptor beta (LXRb) (AID 2282981); conditions: HepG2 Attagene TRANS GAL4-LXRb reporter, mRNA
Method in brief: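 Measures induction of a Gal4-driven reporter transcript in HepG2 cells expressing an exogenous LXRb-Gal4 fusion. Cells are exposed to compound for 24 h before RNA isolation and RT-PCR with capillary electrophoresis detection.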

Measured: outcome

Sequence of Hepatocyte nuclear factor 4-alpha (Homo sapiens) (P41235 whole entry, looked up, the tested form may be a part): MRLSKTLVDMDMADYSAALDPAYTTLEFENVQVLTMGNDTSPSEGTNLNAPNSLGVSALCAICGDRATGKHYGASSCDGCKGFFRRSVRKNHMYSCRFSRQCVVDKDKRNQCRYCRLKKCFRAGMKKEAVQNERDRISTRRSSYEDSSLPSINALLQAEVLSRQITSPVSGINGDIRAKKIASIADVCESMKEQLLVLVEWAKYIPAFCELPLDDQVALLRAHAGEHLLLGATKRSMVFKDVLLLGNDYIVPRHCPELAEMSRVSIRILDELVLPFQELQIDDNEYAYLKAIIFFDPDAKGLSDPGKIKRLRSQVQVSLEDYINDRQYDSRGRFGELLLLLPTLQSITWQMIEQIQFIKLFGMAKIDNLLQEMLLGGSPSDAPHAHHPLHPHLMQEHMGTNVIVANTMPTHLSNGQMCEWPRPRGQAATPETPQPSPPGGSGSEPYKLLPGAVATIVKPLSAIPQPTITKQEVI
Sequence of Transcriptional activator Myb (Homo sapiens) (P10242 whole entry, looked up): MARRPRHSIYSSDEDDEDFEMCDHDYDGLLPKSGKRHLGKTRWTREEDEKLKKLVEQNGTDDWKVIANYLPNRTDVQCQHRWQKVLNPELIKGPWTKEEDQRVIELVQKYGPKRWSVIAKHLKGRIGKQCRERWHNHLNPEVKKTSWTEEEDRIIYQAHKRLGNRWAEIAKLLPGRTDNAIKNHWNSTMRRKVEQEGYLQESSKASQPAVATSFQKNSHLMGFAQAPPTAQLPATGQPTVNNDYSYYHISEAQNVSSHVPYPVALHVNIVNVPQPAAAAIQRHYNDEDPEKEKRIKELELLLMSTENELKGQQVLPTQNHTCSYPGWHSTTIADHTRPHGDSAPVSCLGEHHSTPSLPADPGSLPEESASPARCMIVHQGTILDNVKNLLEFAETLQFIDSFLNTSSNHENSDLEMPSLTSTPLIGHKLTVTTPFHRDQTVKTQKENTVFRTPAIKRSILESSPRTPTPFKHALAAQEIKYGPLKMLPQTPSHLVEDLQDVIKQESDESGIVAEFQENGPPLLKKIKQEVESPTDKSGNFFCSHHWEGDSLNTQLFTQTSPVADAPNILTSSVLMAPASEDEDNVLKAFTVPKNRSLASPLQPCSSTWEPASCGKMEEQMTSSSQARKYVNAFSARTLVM
Sequence of Oxysterols receptor LXR-alpha (Homo sapiens) (Q13133 whole entry, looked up, the tested form may be a part): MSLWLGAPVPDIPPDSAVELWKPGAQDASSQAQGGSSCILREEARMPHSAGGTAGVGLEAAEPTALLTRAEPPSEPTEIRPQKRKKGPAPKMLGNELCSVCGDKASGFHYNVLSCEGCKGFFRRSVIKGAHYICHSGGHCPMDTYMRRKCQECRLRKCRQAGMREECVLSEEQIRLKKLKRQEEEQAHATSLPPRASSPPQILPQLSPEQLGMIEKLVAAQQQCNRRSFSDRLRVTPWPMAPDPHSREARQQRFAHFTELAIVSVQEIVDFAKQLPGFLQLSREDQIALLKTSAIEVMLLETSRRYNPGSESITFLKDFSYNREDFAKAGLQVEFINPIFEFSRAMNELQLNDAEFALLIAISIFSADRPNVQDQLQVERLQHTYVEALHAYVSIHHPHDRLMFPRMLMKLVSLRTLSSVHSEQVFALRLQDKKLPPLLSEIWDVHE
Sequence of Bile acid receptor (Homo sapiens) (Q96RI1 whole entry, looked up, the tested form may be a part): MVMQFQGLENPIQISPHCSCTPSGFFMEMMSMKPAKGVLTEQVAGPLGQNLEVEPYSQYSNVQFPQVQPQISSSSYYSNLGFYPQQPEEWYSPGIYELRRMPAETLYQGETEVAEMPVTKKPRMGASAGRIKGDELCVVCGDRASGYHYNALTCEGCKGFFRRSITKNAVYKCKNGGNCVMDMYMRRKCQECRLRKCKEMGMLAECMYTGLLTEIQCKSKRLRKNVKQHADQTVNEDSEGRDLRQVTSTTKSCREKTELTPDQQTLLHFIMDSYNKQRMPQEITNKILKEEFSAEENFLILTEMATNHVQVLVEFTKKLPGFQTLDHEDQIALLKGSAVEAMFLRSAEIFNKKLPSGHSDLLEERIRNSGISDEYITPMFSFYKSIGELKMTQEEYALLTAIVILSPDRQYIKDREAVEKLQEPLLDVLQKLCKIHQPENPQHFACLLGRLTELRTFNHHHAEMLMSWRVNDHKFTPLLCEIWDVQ
Sequence of Estrogen-related receptor gamma (Homo sapiens) (P62508 whole entry, looked up, the tested form may be a part): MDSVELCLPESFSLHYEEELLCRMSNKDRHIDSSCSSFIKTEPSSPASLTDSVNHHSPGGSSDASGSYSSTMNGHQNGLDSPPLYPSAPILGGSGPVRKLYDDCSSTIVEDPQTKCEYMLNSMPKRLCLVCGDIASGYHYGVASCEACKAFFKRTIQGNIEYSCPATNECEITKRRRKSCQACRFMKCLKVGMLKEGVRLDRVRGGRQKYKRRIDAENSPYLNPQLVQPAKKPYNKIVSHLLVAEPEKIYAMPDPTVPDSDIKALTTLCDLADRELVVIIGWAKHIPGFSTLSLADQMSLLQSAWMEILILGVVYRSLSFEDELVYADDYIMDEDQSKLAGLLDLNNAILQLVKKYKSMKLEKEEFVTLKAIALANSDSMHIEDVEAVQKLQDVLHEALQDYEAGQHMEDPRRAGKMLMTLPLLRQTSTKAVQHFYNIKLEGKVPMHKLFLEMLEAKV
Sequence of Nuclear receptor subfamily 4 group A member 2 (Homo sapiens) (P43354 whole entry, looked up, the tested form may be a part): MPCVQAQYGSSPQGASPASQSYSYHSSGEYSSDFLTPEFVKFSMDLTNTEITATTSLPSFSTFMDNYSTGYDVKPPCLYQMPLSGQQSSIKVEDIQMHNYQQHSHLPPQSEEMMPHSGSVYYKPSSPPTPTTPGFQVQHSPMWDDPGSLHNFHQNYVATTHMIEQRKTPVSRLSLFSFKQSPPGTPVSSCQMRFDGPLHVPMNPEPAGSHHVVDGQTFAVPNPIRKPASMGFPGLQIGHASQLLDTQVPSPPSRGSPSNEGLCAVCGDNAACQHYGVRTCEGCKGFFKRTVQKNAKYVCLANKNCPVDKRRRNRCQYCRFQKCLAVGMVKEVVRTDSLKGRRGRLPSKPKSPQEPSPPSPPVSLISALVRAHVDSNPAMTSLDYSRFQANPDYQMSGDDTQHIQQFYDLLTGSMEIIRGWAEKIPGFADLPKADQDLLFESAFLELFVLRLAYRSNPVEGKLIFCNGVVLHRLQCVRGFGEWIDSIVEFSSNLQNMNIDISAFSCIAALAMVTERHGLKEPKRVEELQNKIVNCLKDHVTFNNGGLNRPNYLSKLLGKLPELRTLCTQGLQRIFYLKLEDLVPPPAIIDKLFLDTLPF
Sequence of Glucocorticoid receptor (Homo sapiens) (P04150 whole entry, looked up): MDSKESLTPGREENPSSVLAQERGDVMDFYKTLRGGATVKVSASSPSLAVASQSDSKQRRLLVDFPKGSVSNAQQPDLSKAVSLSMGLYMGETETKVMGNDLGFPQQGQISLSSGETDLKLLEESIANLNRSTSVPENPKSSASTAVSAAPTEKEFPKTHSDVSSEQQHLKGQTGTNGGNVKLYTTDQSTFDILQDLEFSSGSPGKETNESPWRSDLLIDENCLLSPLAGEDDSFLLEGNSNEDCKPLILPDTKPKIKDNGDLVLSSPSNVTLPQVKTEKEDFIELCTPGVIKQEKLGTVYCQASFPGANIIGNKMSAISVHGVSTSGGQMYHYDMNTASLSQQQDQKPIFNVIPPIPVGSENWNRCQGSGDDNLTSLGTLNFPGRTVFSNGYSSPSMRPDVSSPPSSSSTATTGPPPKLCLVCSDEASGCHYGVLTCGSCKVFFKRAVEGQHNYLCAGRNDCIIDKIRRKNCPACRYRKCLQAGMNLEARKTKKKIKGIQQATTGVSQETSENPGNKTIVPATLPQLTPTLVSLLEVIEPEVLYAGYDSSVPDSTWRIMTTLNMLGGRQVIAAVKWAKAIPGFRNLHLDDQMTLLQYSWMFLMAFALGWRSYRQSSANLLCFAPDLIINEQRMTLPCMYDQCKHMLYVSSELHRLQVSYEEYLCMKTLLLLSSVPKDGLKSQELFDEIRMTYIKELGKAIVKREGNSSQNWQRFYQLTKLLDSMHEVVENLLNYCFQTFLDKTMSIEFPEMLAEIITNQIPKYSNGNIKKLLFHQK
Sequence of Oxysterols receptor LXR-beta (Homo sapiens) (P55055 whole entry, looked up, the tested form may be a part): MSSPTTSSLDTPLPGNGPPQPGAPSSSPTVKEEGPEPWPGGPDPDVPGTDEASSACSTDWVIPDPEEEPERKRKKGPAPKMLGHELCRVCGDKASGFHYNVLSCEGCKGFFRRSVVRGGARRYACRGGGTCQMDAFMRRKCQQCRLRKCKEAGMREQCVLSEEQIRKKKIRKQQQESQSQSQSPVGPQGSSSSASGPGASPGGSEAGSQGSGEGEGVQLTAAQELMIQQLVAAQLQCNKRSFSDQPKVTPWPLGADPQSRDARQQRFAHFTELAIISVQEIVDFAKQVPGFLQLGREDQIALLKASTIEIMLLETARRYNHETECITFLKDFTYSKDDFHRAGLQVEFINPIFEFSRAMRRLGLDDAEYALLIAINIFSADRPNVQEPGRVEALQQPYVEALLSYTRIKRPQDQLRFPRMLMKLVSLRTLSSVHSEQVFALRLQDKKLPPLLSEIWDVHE

O=S(=O)(O)c1ccc(Nc2nc(Nc3ccc(C=Cc4ccc(Nc5nc(Nc6ccc(S(=O)(=O)O)cc6)nc(N(CCO)CCO)n5)cc4S(=O)(=O)O)c(S(=O)(=O)O)c3)nc(N(CCO)CCO)n2)cc1
inactive: [1] | [2] | [3] | [4] | [5] | [6]

C=C(C)C1CC=C(C)C(OC(C)=O)C1 (centres undefined)
inactive: [1] | [2] | [4] | [6]

CC(Cl)COP(=O)(OCC(C)Cl)OCC(C)Cl (centres undefined)
inactive: [1] | [2] | [7] | [4] | [5] | [6]

O=C(O)C(F)(F)C(F)(F)C(F)(F)C(F)(F)C(=O)O
inactive: [1] | [8] | [5] | [6]

CC1=CC(C)C(C=O)CC1 (centres undefined)
inactive: [1] | [2] | [9] | [7] | [3] | [5]

O=C(Cl)c1c(Cl)c(Cl)c(C(=O)Cl)c(Cl)c1Cl
inactive: [1] | [2] | [8] | [9] | [7] | [5] | [6]

C=C(C)C(=O)OCCCCCCCCCCCC
inactive: [1] | [2] | [4] | [5] | [6]

CC(C)(c1ccccc1)c1ccc(Nc2ccc(C(C)(C)c3ccccc3)cc2)cc1
inactive: [1] | [2] | [9] | [10] | [3] | [5] | [6]

COC(=O)CC(C)CCC=C(C)C (centres undefined)
inactive: [1] | [2] | [8] | [9] | [10] | [7] | [4]

c1ccc2cnccc2c1
inactive: [1] | [2] | [10] | [3] | [6]

CCCCCCCC(=O)OCC
inactive: [1] | [8] | [10] | [6]

CCOC(=O)C1=NN(c2ccc(Cl)cc2Cl)C(C)(C(=O)OCC)C1 (centres undefined)
inactive: [1] | [2] | [8] | [9] | [7] | [4] | [6]

COC(OC)(C(=O)c1ccccc1)c1ccccc1
inactive: [1] | [2] | [7] | [3] | [4] | [5] | [6]

CC1=CP(=O)(c2ccccc2)CC1 (centres undefined)
inactive: [1] | [2] | [8] | [5] | [6]

CCCC(C)C(=O)OCC (centres undefined)
inactive: [1] | [2] | [3] | [6]

CCCCC(CC)COS(=O)(=O)O (centres undefined)
inactive: [1] | [8] | [7] | [3] | [4] | [6]

Cn1ccnc1
inactive: [1] | [2] | [8] | [9] | [7] | [4] | [5] | [6]

CCCCCCOC(=O)CCCCC(=O)OCCCCCC
inactive: [1] | [8] | [10] | [3] | [6]

CC1C(C)(C)C2=C(C(=O)CCC2)C1(C)C (centres undefined)
inactive: [1] | [2] | [9] | [5] | [6]

CCCCNC(=S)NCCCC
inactive: [1] | [2] | [8] | [3] | [4]

CCC(=O)C1CC(C(C)C)CC=C1C (centres undefined)
inactive: [1] | [2] | [9] | [6]

Nc1ccc(O)c([N+](=O)[O-])c1
inactive: [1] | [9] | [10] | [7] | [3]

[Cl][Sc]([Cl])[Cl]
inactive: [1] | [2] | [10] | [7]

CC(=O)OC1CCCCC1
inactive: [1] | [2] | [8] | [7] | [6]

C=C(C)OC(C)=O
inactive: [1] | [2] | [9] | [10] | [7] | [3] | [4] | [5] | [6]

CCCCC1C(=O)N(c2ccccc2)N(c2ccccc2)C1=O
inactive: [1] | [2] | [8] | [5] | [6]

COc1ccc(C(=O)/C(Br)=C\C(=O)O)cc1
inactive: [1] | [8] | [10] | [4]

Fc1ccc(Br)cc1
inactive: [1] | [2] | [9] | [10] | [5] | [6]

CN(C)c1ccc2nc3ccc(=[N+](C)C)cc-3sc2c1
inactive: [1] | [8] | [9] | [7] | [3] | [5]

O=C1CCCN1C1CCCCC1
inactive: [1] | [8] | [6]

Cc1c(O)cccc1O
inactive: [1] | [8] | [7] | [6]

CC(C)c1ccc2ncccc2c1
inactive: [1] | [8] | [3]

CCN(CC)c1cccc(C)c1
inactive: [1] | [2] | [9] | [7] | [4] | [5] | [6]

CCCCC(CC)COC(=O)/C=C/c1ccc(OC)cc1 (centres undefined)
inactive: [1] | [2] | [9] | [5]

CC(CCC(=O)O)(c1ccc(O)cc1)c1ccc(O)cc1
inactive: [1] | [2] | [7] | [3] | [4] | [5] | [6]

CCC1(C)C(=O)N(Cl)C(=O)N1Cl (centres undefined)
inactive: [1] | [2] | [4] | [5] | [6]
